Test results as given in the supplement of paper PMC10849652.
The full data set covers some 7,900 targets. This sample favours those with a hit. About 0.6% of all pairs of compound and target were hits. A number with no mark means an inactive call.

How the values were obtained:
Test in all cases: log2 fold change, soluble protein after heating vs DMSO (PISA); higher = thermal stabilisation; K562 cells, 10 uM, 30 min; active = over 0.2 and 3.5 SD of the protein, either way, in both replicates (recomputed)
[1] = compound: C1=CC=C(C=C1)[C@H](COC2=CC3=C(C=C2)NC(=O)N3)NC(=O)C4=CC=CN(C4=O)CC5=CC(=C(C=C5)F)F
How it was run: (§1)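 Quantification of soluble protein used TMTpro 16plex LC-MS/MS, with channel sums equalised. Samples were the supernatant after 21,000xg for 90 min of pooled aliquots from K562 cells (2×10^6 cells/mL) treated with 10 μM compound for 30 min, heated for 3 min over 48°C-58°C, and extracted in PBS with 0.5% NP-40 at 4°C. Values, from duplicates, describe thermal stability against control samples on a log2 fold-change scale.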

[2] = compound: CC1=C(SC2=C1C(=N[C@H](C3=NN=C(N32)C)CC(=O)N)C4=CC=C(C=C4)Cl)C
How it was run: as §1

[3] = compound: CC1=C2C(=CC=C1)N=C(N(C2=O)C3=CC=CC=C3C)CN4C=NC5=C(N=CN=C54)N
How it was run: as §1

[4] = compound: Cc1sc2c(c1C)C(c1ccc(Cl)cc1)=N[C@@H](CC(=O)OC(C)(C)C)c1nnc(C)n1-2
How it was run: as §1

[5] = compound: c1ccc([C@@H]2C[C@H]2NC2CCNCC2)cc1
How it was run: as §1

Sequence of UniProt Q9NVM4 (Q9NVM4 whole entry, looked up): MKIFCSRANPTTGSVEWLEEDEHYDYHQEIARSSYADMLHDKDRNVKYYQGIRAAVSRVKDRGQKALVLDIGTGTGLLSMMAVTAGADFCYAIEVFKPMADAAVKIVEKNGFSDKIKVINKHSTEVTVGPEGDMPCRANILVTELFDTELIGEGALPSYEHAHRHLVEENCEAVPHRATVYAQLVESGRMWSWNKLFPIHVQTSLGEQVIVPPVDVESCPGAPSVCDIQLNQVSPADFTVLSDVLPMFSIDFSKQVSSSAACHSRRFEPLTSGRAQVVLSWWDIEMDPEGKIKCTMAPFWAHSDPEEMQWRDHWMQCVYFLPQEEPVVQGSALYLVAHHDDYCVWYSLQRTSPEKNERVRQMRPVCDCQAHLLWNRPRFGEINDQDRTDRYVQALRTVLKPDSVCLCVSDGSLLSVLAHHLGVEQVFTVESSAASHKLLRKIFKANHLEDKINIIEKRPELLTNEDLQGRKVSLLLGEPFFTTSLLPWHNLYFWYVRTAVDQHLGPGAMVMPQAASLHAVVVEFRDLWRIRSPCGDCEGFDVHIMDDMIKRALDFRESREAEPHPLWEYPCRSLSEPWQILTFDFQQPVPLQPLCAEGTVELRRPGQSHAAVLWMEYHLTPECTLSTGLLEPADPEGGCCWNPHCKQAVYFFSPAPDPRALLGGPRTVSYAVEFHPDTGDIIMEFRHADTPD
Sequence of UniProt Q2TAL8 (Q2TAL8 whole entry, looked up): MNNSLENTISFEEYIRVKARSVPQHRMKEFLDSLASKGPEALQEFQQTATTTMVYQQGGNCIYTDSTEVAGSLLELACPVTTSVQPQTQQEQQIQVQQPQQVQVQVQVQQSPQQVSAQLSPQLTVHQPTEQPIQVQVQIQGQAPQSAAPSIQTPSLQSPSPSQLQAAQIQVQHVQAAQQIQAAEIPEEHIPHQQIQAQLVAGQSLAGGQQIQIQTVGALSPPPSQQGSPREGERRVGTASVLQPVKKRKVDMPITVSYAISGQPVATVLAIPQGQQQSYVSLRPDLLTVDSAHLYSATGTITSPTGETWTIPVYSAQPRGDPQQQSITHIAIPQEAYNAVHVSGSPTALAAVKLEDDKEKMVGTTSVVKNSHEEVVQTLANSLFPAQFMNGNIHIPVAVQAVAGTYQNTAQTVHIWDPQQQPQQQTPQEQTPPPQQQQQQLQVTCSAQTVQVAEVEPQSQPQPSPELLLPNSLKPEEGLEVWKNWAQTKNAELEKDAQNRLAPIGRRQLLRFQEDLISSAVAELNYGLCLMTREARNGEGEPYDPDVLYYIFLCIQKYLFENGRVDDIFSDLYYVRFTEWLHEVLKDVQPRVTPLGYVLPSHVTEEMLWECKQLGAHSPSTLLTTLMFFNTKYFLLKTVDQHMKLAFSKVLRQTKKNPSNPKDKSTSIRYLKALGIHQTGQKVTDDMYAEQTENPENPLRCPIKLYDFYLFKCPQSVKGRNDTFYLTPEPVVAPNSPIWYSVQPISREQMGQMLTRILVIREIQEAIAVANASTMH
Sequence of UniProt Q53EL6 (Q53EL6 whole entry, looked up): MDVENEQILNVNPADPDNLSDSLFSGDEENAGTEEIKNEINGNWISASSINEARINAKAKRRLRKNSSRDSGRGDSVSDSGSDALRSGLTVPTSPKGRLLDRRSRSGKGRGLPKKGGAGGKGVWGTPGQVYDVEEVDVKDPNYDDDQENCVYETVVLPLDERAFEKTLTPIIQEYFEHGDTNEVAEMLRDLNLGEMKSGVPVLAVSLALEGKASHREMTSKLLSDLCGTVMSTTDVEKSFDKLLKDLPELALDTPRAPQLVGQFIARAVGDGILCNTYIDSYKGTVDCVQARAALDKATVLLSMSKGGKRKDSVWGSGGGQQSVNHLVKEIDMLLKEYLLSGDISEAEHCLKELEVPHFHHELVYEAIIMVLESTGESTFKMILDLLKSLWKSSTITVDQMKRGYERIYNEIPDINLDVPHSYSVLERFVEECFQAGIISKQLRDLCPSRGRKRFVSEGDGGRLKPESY
Sequence of UniProt O15067 (O15067 whole entry, looked up): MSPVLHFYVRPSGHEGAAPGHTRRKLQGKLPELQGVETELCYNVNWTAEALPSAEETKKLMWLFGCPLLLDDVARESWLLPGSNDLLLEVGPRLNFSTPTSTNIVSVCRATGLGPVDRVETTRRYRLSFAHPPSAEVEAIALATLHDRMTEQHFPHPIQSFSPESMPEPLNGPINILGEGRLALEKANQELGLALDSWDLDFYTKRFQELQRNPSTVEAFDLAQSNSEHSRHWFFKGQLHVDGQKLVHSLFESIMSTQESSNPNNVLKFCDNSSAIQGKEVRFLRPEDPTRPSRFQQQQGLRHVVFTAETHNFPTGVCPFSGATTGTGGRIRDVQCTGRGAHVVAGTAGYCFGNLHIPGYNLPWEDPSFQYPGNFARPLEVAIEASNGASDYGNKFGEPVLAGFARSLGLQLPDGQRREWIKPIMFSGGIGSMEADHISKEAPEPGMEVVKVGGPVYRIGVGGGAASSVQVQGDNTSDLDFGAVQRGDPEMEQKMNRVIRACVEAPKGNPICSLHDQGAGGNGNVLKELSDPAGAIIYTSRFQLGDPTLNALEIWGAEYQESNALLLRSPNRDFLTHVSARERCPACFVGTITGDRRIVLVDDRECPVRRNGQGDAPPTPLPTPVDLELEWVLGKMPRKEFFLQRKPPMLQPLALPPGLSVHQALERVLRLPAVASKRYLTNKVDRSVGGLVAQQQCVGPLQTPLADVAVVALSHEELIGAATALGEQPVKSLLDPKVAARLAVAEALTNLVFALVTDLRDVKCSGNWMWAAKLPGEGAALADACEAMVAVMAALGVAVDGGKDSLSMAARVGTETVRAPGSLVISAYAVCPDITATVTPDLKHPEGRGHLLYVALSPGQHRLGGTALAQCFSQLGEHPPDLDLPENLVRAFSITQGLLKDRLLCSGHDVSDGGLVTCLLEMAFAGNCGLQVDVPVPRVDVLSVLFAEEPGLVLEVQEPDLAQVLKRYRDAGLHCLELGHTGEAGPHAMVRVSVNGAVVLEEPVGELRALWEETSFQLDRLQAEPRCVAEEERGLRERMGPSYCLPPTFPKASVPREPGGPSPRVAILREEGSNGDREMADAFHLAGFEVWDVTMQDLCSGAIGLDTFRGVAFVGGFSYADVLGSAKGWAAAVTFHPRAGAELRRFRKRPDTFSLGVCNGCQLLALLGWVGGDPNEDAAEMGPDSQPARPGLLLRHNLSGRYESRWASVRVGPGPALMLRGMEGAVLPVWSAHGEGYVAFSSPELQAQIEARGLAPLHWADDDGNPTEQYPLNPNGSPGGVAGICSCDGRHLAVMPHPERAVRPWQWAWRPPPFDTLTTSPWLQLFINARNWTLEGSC
Sequence of UniProt Q12974 (Q12974 whole entry, looked up): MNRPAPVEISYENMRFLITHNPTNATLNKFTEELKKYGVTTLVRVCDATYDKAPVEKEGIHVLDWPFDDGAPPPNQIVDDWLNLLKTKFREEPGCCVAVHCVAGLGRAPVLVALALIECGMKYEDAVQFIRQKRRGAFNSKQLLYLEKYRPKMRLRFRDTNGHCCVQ
Sequence of UniProt Q14289 (Q14289 whole entry, looked up): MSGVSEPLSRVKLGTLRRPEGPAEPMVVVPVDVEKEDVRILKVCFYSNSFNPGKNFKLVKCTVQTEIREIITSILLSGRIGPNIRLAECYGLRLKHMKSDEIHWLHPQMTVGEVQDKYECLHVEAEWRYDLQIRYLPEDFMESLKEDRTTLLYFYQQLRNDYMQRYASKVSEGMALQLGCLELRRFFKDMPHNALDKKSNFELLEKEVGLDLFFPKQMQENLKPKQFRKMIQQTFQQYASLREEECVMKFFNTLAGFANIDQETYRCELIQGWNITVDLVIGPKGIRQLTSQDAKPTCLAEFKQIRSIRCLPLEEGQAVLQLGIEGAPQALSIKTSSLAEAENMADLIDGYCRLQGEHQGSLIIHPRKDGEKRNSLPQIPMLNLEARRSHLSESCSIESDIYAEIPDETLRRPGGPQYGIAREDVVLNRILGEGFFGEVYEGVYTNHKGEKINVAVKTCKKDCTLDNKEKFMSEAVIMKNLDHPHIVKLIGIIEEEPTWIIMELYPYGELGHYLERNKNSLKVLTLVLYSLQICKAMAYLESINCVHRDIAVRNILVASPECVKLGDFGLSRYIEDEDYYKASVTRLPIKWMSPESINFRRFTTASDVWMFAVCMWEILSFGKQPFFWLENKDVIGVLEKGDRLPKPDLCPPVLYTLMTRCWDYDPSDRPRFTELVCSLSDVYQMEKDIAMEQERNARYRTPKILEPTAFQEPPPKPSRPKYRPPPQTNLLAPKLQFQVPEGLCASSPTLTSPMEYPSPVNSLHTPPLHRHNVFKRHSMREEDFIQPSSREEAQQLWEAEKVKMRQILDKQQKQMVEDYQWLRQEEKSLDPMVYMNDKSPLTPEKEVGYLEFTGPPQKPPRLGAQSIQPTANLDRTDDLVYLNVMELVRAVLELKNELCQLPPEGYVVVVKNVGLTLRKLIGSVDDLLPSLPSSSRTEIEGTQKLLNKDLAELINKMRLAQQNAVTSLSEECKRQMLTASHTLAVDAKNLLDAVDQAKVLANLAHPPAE
Sequence of UniProt P10644 (P10644 whole entry, looked up): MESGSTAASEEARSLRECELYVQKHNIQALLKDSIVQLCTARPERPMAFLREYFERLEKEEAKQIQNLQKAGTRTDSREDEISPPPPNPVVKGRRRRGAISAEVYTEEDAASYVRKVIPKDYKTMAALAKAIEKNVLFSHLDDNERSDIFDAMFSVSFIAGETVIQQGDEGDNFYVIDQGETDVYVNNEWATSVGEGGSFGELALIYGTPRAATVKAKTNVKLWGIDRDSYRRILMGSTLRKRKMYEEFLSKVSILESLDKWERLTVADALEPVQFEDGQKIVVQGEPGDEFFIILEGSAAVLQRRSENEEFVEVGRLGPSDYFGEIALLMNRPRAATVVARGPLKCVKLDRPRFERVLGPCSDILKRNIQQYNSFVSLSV
Sequence of UniProt Q8WUK0 (Q8WUK0 whole entry, looked up): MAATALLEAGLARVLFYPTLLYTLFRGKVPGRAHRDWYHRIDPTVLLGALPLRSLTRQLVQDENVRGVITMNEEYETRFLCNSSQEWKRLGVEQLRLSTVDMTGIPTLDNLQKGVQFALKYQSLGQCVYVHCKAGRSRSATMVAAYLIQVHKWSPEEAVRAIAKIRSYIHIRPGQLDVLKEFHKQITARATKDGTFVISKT

Row | Target | log2 fold change [1] | log2 fold change [2] | log2 fold change [3] | log2 fold change [4] | log2 fold change [5]
1 | PMM1 (UniProt Q92871) | -0.031 | -0.001 | 0.091 | 0.004 | -0.006
2 | PIK3R1 (UniProt P27986) | -0.059 | 0.019 | 0.138 | 0.005 | -0.027
3 | PLSCR1 (UniProt O15162) | 0.017 | 0.036 | -0.016 | -0.051 | 0.055
4 | PDS5B (UniProt Q9NTI5) | -0.153 | 0.029 | 0.169 | 0.233 | -0.011
5 | POLR2E (UniProt P19388) | -0.013 | 0.094 | -0.023 | 0.054 | -0.06
6 | PDCD4 (UniProt Q53EL6) | -0.055 | 0.002 | 0.053 | -0.167 | -0.003
7 | PRKACA (UniProt P17612) | -0.01 | 0.005 | -0.053 | -0.009 | 0.035
8 | PTGES3 (UniProt Q15185) | -0.009 | 0.016 | 0.067 | -0.046 | -0.063
9 | QRICH1 (UniProt Q2TAL8) | -0.029 | -0.148 | 0 | -0.02 | -0.016
10 | POLD3 (UniProt Q15054) | -0.027 | 0.14 | 0.104 | -0.037 | -0.009
11 | POLR2G (UniProt P62487) | 0.082 | 0.176 | 0.001 | 0.167 | -0.016
12 | PSMC1 (UniProt P62191) | 0.047 | -0.09 | -0.002 | 0 | 0
13 | PRKAB2 (UniProt O43741) | -0.133 | 0.084 | -0.087 | -0.117 | -0.077
14 | PGK2 (UniProt P07205) | -0.1 | 0.046 | 0.153 | 0.037 | 0.034
15 | PRPF38A (UniProt Q8NAV1) | 0.014 | -0.011 | 0.024 | 0.007 | 0.015
16 | PLK1 (UniProt P53350) | 0.02 | 0.037 | 0.019 | -0.012 | 0.007
17 | PRPF38B (UniProt Q5VTL8) | 0.038 | 0.066 | 0.052 | 0.056 | 0.032
18 | PPP1R35 (UniProt Q8TAP8) | 0.01 | 0.006 | 0.067 | 0.03 | 0.362 (active)
19 | PFAS (UniProt O15067) | -0.08 | 0.021 | 0.144 | 0.014 | -0.065
20 | POGLUT1 (UniProt Q8NBL1) | 0.039 | -0.041 | 0.082 | 0.07 | 0.015
21 | PTP4A1 (UniProt Q93096) | -0.002 | 0.109 | 0.037 | 0.001 | -0.031
22 | PTTG1 (UniProt O95997) | -0.005 | 0.003 | 0.014 | 0.004 | 0.011

Row | Target | log2 fold change [1] | log2 fold change [2] | log2 fold change [3] | log2 fold change [4] | log2 fold change [5]
23 | PXK (UniProt Q7Z7A4) | -0.015 | 0.04 | 0.098 | 0.011 | -0.045
24 | PLA2G15 (UniProt Q8NCC3) | 0.02 | -0.01 | -0.034 | -0.001 | 0
25 | PPP2R5A (UniProt Q15172) | -0.036 | 0.07 | -0.006 | -0.08 | -0.08
26 | PECAM1 (UniProt P16284) | 0.063 | 0.138 | 0.014 | -0.06 | 0.047
27 | PDE6D (UniProt O43924) | -0.053 | 0.238 | -0.004 | -0.13 | 0.017
28 | PTRH2 (UniProt Q9Y3E5) | 0.018 | 0.068 | 0.019 | -0.106 | -0.02
29 | PSMD11 (UniProt O00231) | 0.043 | -0.049 | -0.053 | -0.017 | 0
30 | PSMD12 (UniProt O00232) | 0.021 | -0.063 | -0.066 | -0.045 | -0.009
31 | POLR3K (UniProt Q9Y2Y1) | -0.009 | -0.008 | -0.029 | 0.021 | 0.056
32 | PPIL1 (UniProt Q9Y3C6) | -0.046 | 0.012 | 0.021 | 0.032 | -0.052
33 | PURA (UniProt Q00577) | 0.116 | -0.403 | -0.092 | 0.298 | 0.043
34 | PTPMT1 (UniProt Q8WUK0) | -0.019 | 0.086 | 0.029 | 0.066 | 0.01
35 | PNPLA4 (UniProt P41247) | 0.068 | 0.158 | 0.042 | 0.099 | 0.178
36 | PTK2B (UniProt Q14289) | -0.105 | -0.098 | 0.194 | 0 | -0.013
37 | PRIM2 (UniProt P49643) | -0.07 | 0.063 | 0.189 | 0.014 | -0.092
38 | PRMT7 (UniProt Q9NVM4) | -0.051 | 0.015 | 0.056 | 0.009 | -0.027
39 | PTP4A2 (UniProt Q12974) | -0.021 | 0.028 | 0.056 | 0.052 | -0.029
40 | PSMC6 (UniProt P62333) | 0.04 | -0.087 | -0.037 | 0.017 | 0.006
41 | PLD3 (UniProt Q8IV08) | 0.022 | 0.058 | 0.033 | 0.017 | 0.009
42 | PUF60 (UniProt Q9UHX1) | 0.031 | 0.033 | 0.081 | -0.036 | 0.007
43 | PRKAR1A (UniProt P10644) | 0.213 | -0.019 | 0.119 | 0.041 | -0.008
